# Mito fusion act: mitochondrial division inhibition or fusion activation. S. cerevisiae fusion-defective mutant growth rescue, CellTiterGlo 48 h. Potency, µM (series often up to 46.1 µM), for inactives: top-dose growth rescue (activation), most hits filed as activators. 320,000 tested, 0.23% active; also: % of control where 0% means no effect; nearly all actives have a fitted effect of over 45% in size
#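 Luminescent cell viability in 1536-well qHTS format served as the measure of rescued growth in ts fusion-mutant S. cerevisiae cultured on non-fermentable YPEG for 48 hours at 37C.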
# Abeta rescue: A-beta toxicity reversal in yeast; yeast expressing A-beta42, growth rescue, OD600, 48 h; response scale: 0% DMSO, 100% iron-clioquinol control; Potency, µM (doses to about 46.1 µM), usual class: activators; 410,000 tested, 0.063% active; also: nearly all actives have a fitted effect of over 55% in size
#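 Yeast growth medium received pinned compounds, then yeast cells expressing toxic A-beta were added; plates incubated at 30 C for 48 hr. Growth read as absorbance at 600 nm, normalized to DMSO and equimolar FeCl3 plus clioquinol controls.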
# A-T KAP1 phos: potential ataxia-telangiectasia treatments restoring KAP-1 phosphorylation. F2112 A-T fibroblasts, KAP-1 phosphorylation AlphaLISA; neocarzinostatin DNA damage 30 min before lysis. Potency, µM (titrated, usually from 57.5 µM), inactives show at the highest dose activation, actives largely listed as activators. 320,000 tested, 0.19% active. AID 485349; also: % of control where 0% means no effect; nearly all actives have a fitted effect of over 45% in size
#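 ATM-like activity read as KAP-1 phosphorylation via AlphaLISA donor/acceptor antibody pairs after lysis and 6 hr at 25C. Cells were ATM-null patient fibroblasts (F2112, hTERT), dosed 60 min, then exposed to the DSB inducer NCS for 30 min.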
# aSyn yeast inh: alpha-synuclein toxicity inhibition in yeast | Yeast expressing alpha-synuclein, growth rescue, BacTiter-Glo, 24 h | Potency, µM (titrated, usually from 46.1 µM), without a hit: top-dose growth rescue (activation), actives largely listed as activators | 370,000 tested, 0.14% active | AID 652106; also: % of control where 0% means no effect; nearly all actives have a fitted effect of over 65% in size
#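 Galactose-induced alpha-syn yeast (OD600=0.02, raffinose-pregrown) + pinned cpd, 24 hr, 30 deg C; growth by BacTiter-Glo luminescence. Growth restoration scores as activation.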
# Glioma ERSR ind: inducers of ER stress response in human glioma cells | U87-MG GRP78 promoter luciferase reporter, 16 h | 420,000 tested, 0.02% active | Potency, µM, for inactives: at the top dose activation, most hits filed as activators; also: series mostly up to about 76 µM; % of control where 0% means no effect; nearly all actives have a fitted effect of over 35% in size
#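 Stably transfected U87-MG human glioma cells carrying a GRP78-based luminescent sensor were seeded at 1000 cells/well, pin-dosed with compounds and incubated 16 h. Luciferase reagent was then added, and end-point luminescence was read after 10 min at room temperature.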
# TDP-43 yeast inh: TDP-43 toxicity inhibition in yeast; TDP-43 expressing yeast growth rescue, BacTiter-Glo, 24 h; Potency, µM (titrated, usually from 46.1 µM), for inactives: at the highest dose growth rescue (activation), actives largely listed as activators; 410,000 tested, 1.8% active; AID 652104; also: % of control where 0% means no effect; nearly all actives have a fitted effect of over 50% in size
#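 Yeast expressing TDP-43 (pregrown in raffinose, seeded at OD600=0.02 in galactose medium) exposed to compounds 24 hr at 30 deg C. Growth read by BacTiter-Glo luminescence; rescue of toxicity appears as increased signal.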
# Starred values were filed as active, the others as inactive; i = inactive; ? = inconclusive; · = no result shown; [ ] = another dose, or the depositor's remark. Hits are enriched below; roughly 2.1% of the tested compounds scored in any of these assays. Calls follow the shape of the dose curve; as a rule, active = well fitted curve in the direction sought with a large enough effect; inconclusive = small, poorly fitted or top-dose-only effect, or another doubt; inactive = no such curve, though single readings can be large; an effect the other way counts as inactive or inconclusive. Potency is read from the fitted curve at half-maximal effect.
SMILES,Mito fusion act,Abeta rescue,A-T KAP1 phos,aSyn yeast inh,Glioma ERSR ind,TDP-43 yeast inh
CCOc1ccccc1CN1CCCC(c2nc(C)ncc2-c2ccc(F)cc2)C1 (stereo unspecified),·,·,·,·,-5%,·
Cc1ccc2c(c1)C(c1ccc(F)cc1)N(C(=O)c1ccc(S(=O)(=O)N3CCCCC3)cc1)CC(=O)N2 (stereo unspecified),·,i,·,·,-4%,-9%
CCOC(=O)N1CCN(c2nc(N(c3ccccc3)c3ccccc3)nc(-n3ccnc3)n2)CC1,-5%,·,10µM*,·,·,·
CSc1ncc(C(=O)Nc2c(C)cccc2C)c(-c2ccccc2)n1,·,i,·,·,-4%,-1%
CCN1CCN(c2ncnc3scc(-c4ccc(OC)cc4)c23)CC1,-18%,i,2%,-2%,0%,-9%
Oc1cccc(-c2sc3ccccc3c2-c2ccc(OCCN3CCCCC3)cc2)c1,·,i,·,-52%,·,-1%
CCOc1cc(-c2nc(-c3ccc(-c4ccc(C)cc4)nc3OC)no2)cc(OCC)c1OCC,·,i,·,·,-2%,18%
CCOC(=O)c1cccc(NC(=O)c2cc3c(=O)n(C)c4ccccc4c3n2C)c1,·,i,·,·,-2%,0%
Cc1ccc2nc(N3CCCCCC3)c(CN(CC3CCCO3)C(=O)c3cncs3)cc2c1 (stereo unspecified),·,·,·,·,-5%,·
CC1(C)[C@@H](O)CC[C@]2(C)C3C(O)C=C4[C@H]5C[C@@](C)(CO)CC[C@]5(C)CC[C@]4(C)[C@]3(C)CC[C@@H]12 (stereo partly specified),11µM*,i,0%,3%,-3%,-1%
CCn1c(-c2cccnc2Cl)nc2cc(Cl)c(Cl)cc21,10%,i,-8%,29%,6%,?
CC1=C/C(=C\C=C(C#N)C#N)N(C)c2ccccc21,3%,i,13µM*,0%,-4%,-7%[1.82 µM]
CN(c1ccccc1C(=O)Nc1cccc(Br)c1)S(=O)(=O)c1ccccc1,-1%,i,1%,10%,-5%,28µM*
O=C(Nc1ccc(S(=O)(=O)N(Cc2ccccc2)c2ccccc2)cc1)c1ccc([N+](=O)[O-])cc1,·,i,·,·,-2%,10%
C(=N\n1cnnc1)/c1ccc(OCc2cccc3ccccc23)cc1,9%,i,-2%,16%,0%,13µM*
O=C1c2ccccc2N2C(=O)c3ccccc3C2N1Cc1ccccc1 (stereo unspecified),6%,i,30%,-1%,-1%,26%
COc1ccc(-c2ccc(C(=O)NCc3ccc(N(C)C)cc3)c3occc23)c(C)c1,·,i,·,-1%,4%,18µM*
Cc1cc(C(=O)Nc2c(F)cc(F)cc2Br)cs1,3%,i,8%,14%,-3%,13µM*
COc1ccc(-c2sc3ccc(OC)cc3c2C#Cc2cncn2C)cc1,·,i,28µM*,-48%,-2%,-66%
CSc1ncnc2c1cnn2-c1ccc(C)cc1C,-4%,i,4%,-8%,4%,18µM*
Cc1cc(C)nc(Nc2nc3ccccc3s2)n1,-2%,i,-11%,0%,9%,24%
FC(F)(F)c1cnc(-c2cc3c(c(OCC4CCCO4)c2)OCCN(Cc2cccn2-c2nccs2)C3)c(Cl)c1 (stereo unspecified),·,·,·,·,2%,·
Cc1ccc(Nc2c3c(nc4nncn24)CCC3)cc1C,·,i,·,·,·,?
COc1ccc(OC)c(-c2cc(C(=O)N3CCOCC3)no2)c1,7%,i,6%,1%,1%,16%
O=C(COC(=O)Cc1c(Cl)cccc1Cl)NC1CCCC1,·,i,-4%,12%,0%,20µM*
COc1ccccc1N1CCN(S(=O)(=O)c2ccc(-c3ccno3)cc2OC)CC1,·,i,·,·,2%,13µM*
COC(=O)C1CCN(C(=O)COc2cc3sc(C)nc3c3sccc23)CC1,11%,i,7%,1%,-4%,20µM*
COc1ccc(Nc2ncnc3scc(-c4ccc(OC)cc4)c23)cc1,9%,i,3%,1%,-4%,22µM*

# Screening results from PubChem BioAssay.
